The record followed here is PubChem BioAssay AID651919 (Sanford-Burnham Center for Chemical Genomics, 2012).

Where “and” joins values, the source holds several entries; their conditions need not be identical. Equal values may be shown once.

In the assay the target is C-X-C chemokine receptor type 5 (Homo sapiens) (UniProt P32302). Briefly: antagonism of CXCR6 versus CXCR5 signaling – cell-based, CHO-K1 PathHunter beta-arrestin, luminescence, set 4, selectivity assay for CXCR6 antagonist project, profiling panel (AID 651919). Particulars: run 1, at 79 µM (top of the series).
Broadly, the inhibition is the change of the read-out against control, counted positive when it falls. On to `COc1cccc(C(=O)NC2CC3CCCC(C2)N3CC(=O)Nc2ccc(Cl)cc2)c1` (stereo not given), for which the inhibition was -2.39%. The value for `COc1cccc(C(=O)NC2CC3CCCC(C2)N3CC(=O)Nc2ccccc2)c1` (stereo not given) was 10.5%; that for `COc1cc(OC)cc(C(=O)NC2CC3CCCC(C2)N3CC(=O)Nc2ccc(F)cc2)c1` (stereo not given) was 32.4%. For `COc1cc(C(=O)NC2CC3CCCC(C2)N3CC(=O)Nc2ccccc2)cc(OC)c1OC` (stereo not given), the inhibition was 8.6% and 15.6%. Regarding `COc1ccc(NC(=O)CN2C3CCCC2CC(NC(=O)c2ccc(OC)cc2)C3)cc1` (stereo not given), the inhibition was -6.48%. As for `COc1cc(C(=O)NC2CC3CCCC(C2)N3CC(=O)Nc2ccccc2Cl)cc(OC)c1OC` (stereo not given), the inhibition was 29.2% and 16%. As for `Cc1ccc(NC(=O)CN2C3CCCC2CC(NC(=O)c2ccc4c(c2)OCO4)C3)cc1` (stereo not given), the inhibition was determined as 42%.

As for `COc1ccc(C(=O)NC2CC3CCCC(C2)N3CC(=O)Nc2ccc(C)cc2)cc1OC` (stereo not given), the inhibition turned out to be 22.7%. Take `COc1ccc(NC(=O)CN2C3CCCC2CC(NC(=O)c2cc(OC)cc(OC)c2)C3)cc1` (stereo not given): the inhibition is 22.9%.

As to `O=C(CN1C2CCCC1CC(NC(=O)c1ccc3c(c1)OCO3)C2)Nc1ccccc1` (stereo not given), the inhibition came to 27.8%. The value for `COc1ccc(CN2C3CCCC2CC(NC(=O)c2cc(OC)c(OC)c(OC)c2)C3)cc1` (stereo not given) was 37%. Turning to `COc1cc(C(=O)NC2CC3CCCC(C2)N3CC(=O)Nc2ccc(C)cc2)cc(OC)c1OC` (stereo not given), the inhibition was 2.28%. For the molecule `COc1ccc(C(=O)NC2CC3CCCC(C2)N3CC(=O)Nc2ccccc2)cc1` (stereo not given), the inhibition is 3.68%. Consider `O=C(CN1C2CCCC1CC(NC(=O)c1ccccc1)C2)Nc1ccccc1` (stereo not given), for which the inhibition stood at 8.48%. Consider `COc1ccccc1NC(=O)CN1C2CCCC1CC(NC(=O)c1cc(OC)c(OC)c(OC)c1)C2` (stereo not given), for which the inhibition was determined as 10.1%.
